Screening results deposited in PubChem BioAssay by ICCB-Longwood Screening Facility, Harvard Medical School.
The list is not random: actives were taken first. Their share in the collection is about 1.4%.
AID504770: growth inhibitors of E. coli YBA685 in a screen for V. cholerae RctB (chromosome II replication) inhibitors; 130,000 tested, 0.27% active; E. coli YBA685 rctB-dependent plasmid, OD600 growth, 3 h; hits give low values; AID 504770; z-score (no concentration beside the values); in the data active means z-score below about -2, passing the limit was not always enough
MbtI inh: MbtI salicylate synthase inhibition; purified MbtI enzyme, fluorescence intensity read-out; inhibition, % (no concentration beside the values); P9WFX0; 100,000 tested, 0.89% active; in the data active means inhibition mostly above about 56%, no sharp cut-off; inactive means mostly below about 77%
Mtb MenB inh: inhibitors of Mycobacterium tuberculosis MenB enzyme; MenB enzyme assay, absorbance read-out; AID 540299; P9WNP5; inhibition, % (no concentration beside the values); 100,000 tested, 0.43% active; in the data active means inhibition above about 21%, passing the limit was not always enough
Polio RdRp inh: poliovirus RNA polymerase inhibition. 150,000 tested, 0.66% active. poliovirus polymerase elongation, fluorescence polarization; hits give low values. P03300. AID 588519. % elongation, % (compound at 16.7 µg/mL); in the data active means % elongation below about 90%
Target sequence (P03300 1749-2209 limits assumed): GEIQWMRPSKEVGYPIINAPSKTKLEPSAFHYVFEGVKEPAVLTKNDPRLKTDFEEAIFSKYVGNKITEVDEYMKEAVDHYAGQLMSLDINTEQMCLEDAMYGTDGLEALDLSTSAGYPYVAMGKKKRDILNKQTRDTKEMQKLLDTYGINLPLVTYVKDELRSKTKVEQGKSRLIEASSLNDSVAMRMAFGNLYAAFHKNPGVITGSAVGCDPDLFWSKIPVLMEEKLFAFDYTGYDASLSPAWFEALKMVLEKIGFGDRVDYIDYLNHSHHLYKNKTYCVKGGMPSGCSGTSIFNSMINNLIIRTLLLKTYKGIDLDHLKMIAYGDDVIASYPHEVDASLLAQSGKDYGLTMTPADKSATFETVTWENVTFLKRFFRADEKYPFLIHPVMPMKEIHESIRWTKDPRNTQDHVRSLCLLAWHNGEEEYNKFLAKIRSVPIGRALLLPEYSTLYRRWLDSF
* = called active by the depositor; i = inactive; / = no result shown; ! = not confirmed by another sample.

SMILES | AID504770 | MbtI inh | Mtb MenB inh | Polio RdRp inh
O=C1NC(=O)/C(=C\c2ccccc2C(F)(F)F)S1 | -0.4 | 100* | -20 | 103
CCc1ccc(NC(=O)CSc2nc3n[nH]c(C)c3c(=N)n2-c2ccc(C)cc2)cc1 | / | / | / | 86*
O=C(O)CCC(=O)Nc1ccc(S(=O)(=O)Nc2ccc(F)cc2)cc1 | -0.65 | 2 | -20 | 104
O=C(c1cccs1)C(NS(=O)(=O)c1ccccc1)NS(=O)(=O)c1ccccc1 | -0.65 | -7 | -12 | 100
CC(C)(C)Sc1ccc(SC#N)s1 | 0.75 | 81* | -32 | 95
O=C(Cn1cncn1)N/N=C/c1ccccn1 | 0.55 | 21 | -42 | 104
CC(C)(C)C1=Nn2c(nnc2-c2ccccc2)SC1 | -0.4 | 64* | -1 | 93
COC(=O)CSc1nc(C)cc(N2CCOCC2)n1 | -0.8 | 4 | -42 | 104
CC1=C(/C=C/C(C)=C/C=C/C(C)=C\C(=O)O)C(C)(C)CCC1 | -0.05 | -12 | 50*! | 101
COc1ccc(Cc2nn3c(Cn4cnc5ccccc54)nnc3s2)cc1 | -0.4 | 99* | -40 | 100
O=S1(=O)C=C(SCCN2CCOCC2)c2ccccc21 | -3.4* | -2 | -7 | 102
C=CCn1c(=S)[nH]c2ccccc2c1=O | 0.95 | 19 | 31*! | 104
CSc1[nH]c(=O)[nH]c(=O)c1C#N | 0.2 | 0 | -11 | 101
O=C(O)c1cnc2ccccn2c1=O | 0.85 | 90 | 27* | 102
Cc1cccc(NC2=NCC(=O)N2Cc2ccccc2)c1 | 0.6 | -9 | -16 | 87*
N#Cc1ccc(-c2cccnc2)n(CC(=O)N2CCOCC2)c1=O | 1.1 | 27 | 42* | 101
O=C(C1CCCCC1)N1CCCCCCC1 | 0 | -7 | -20 | 101
C1=CCC2NC(C1)Cc1ccccc12 (configuration not stated) | -0.25 | -1 | 29* | 103
CCOC(=O)c1cc(-c2nnc(-c3cccc(C)c3)o2)c(C)nc1C | 0.65 | 7 | -4 | 104
COc1ccc(Cl)cc1N(C)C(=O)Cn1nc(Cc2ccncc2)c2ccccc2c1=O | 0.85 | / | / | /
CN(C)c1ccc(NC(=O)c2ccccn2)cc1 | 0 | 11 | -32 | 99
Cc1cc(C)n(CCc2nc(-c3ccc(C)c(C)c3)cs2)n1 | 0.55 | 73* | -47 | 82*
COc1ccc(N2C(=O)Cc3ccc(OC)cc3C2=O)cc1 | 0.55 | 3 | 1 | 102
CCC(=O)NC(=S)c1c(C)nc2sccn12 | -0.65 | 15 | -222 | 57*
O=C(OCCN1C(=O)c2ccccc2C1=O)c1ccccc1O | -0.55 | -29 | 3 | 111
SMILES | AID504770 | MbtI inh | Mtb MenB inh | Polio RdRp inh
O=C(CN1C(=O)c2ccccc2C1=O)Oc1ccc2ccccc2c1 | -0.35 | / | -1 | 104
O=C1c2ccccc2C(=O)N1CCSC1=NN2CCS(=O)(=O)N=C2S1 | 1.7 | 29 | 1 | 84*
Oc1ccccc1-c1nc(/C=C/c2ccccc2Cl)no1 | / | / | / | 41*
N/C(=N/O)c1ccccc1N | -1.5 | 26 | 42* | 102
O=C(O)c1ccc(NC2OC(CO)C(O)C2O)cc1 (configuration not stated) | 1.2 | / | -15 | 90*
Oc1ccc(CN2CCN(c3ccccc3)CC2)c2cccnc12 | 2.3 | -2 | -51 | 106
CCOC(=O)c1c(C)c(C)c(C)[nH]c1=S | -0.35 | 91* | -4 | 101
Oc1cc(Cl)c(Cl)cc1O | -3.5* | 102* | -61 | 92
C=CC1=C(C(=O)O)N2C(=O)[C@@H](NC(=O)/C(=N\O)c3csc(N)n3)[C@H]2SC1 (stereo in doubt) | -5.1* | -4 | 0 | 100
O=C(COc1ccc(Cl)cc1)NCc1nnc(SCC(=O)NCc2ccco2)o1 | -0.55 | -3 | -10 | 101
COc1ccc(NC(=S)NN)cc1Cl | 1.1 | 92* | -16 | 93
c1ccc(N2CN3CN2CN3c2ccccc2)cc1 | 1.5 | -220 | -4 | 104
Cn1c(C(C#N)C(=O)C(Sc2ccccc2)c2ccccc2)nc2ccccc21 (configuration not stated) | 0.6 | -4 | -21 | 108
O=C(CSc1nnc(-c2ccc(Cl)cc2Cl)n1Cc1ccco1)c1ccc[nH]1 | 2.1 | 18 | 44* | 110
Nn1c(CCC2CCCCC2)n[nH]c1=S | -0.15 | 86* | -63 | 81*
O=C1c2ccccc2C(=O)N1CCSC1=Nc2ccccc2C2CC=NN12 (configuration not stated) | 0.65 | -1 | 34* | 105
Oc1c(/C=N/n2cnnc2)sc2ccccc12 | -0.15 | 71* | i | 100
Cc1[nH]n(-c2nc3ccccc3s2)c(=O)c1C | -0.95 | 99 | -10 | 105
Cc1cc2oc(=O)cc(CSc3nnc(-c4ccoc4C)n3C)c2cc1C | 1.1 | 34 | -1 | 100
COc1ccc(-c2cc(-c3ccccc3)c(C#N)c(SCC(O)CS(=O)(=O)Cc3ccc(Cl)cc3)n2)cc1 (configuration not stated) | / | / | / | 105
COCCOc1ccc(C(F)(F)F)cc1Nc1nc2ccccc2o1 | -0.4 | 18 | -53 | 87*
CC(C(=O)OCC(=O)N1CCCC1)N1C(=O)c2ccccc2C1=O (configuration not stated) | -1.8 | -1 | 5 | 106
O=C(CCCSc1cccc[n+]1[O-])c1ccc(F)cc1 | 0.15 | 99* | -14 | 103
COc1ccc(C2C(C#N)=C(N)OC(C3CC3)=C2C#N)cc1 (configuration not stated) | -0.85 | -21 | -5 | 104
CCC(C)NC(=O)Cn1c(=O)n(-c2ccc(Cl)c(Cl)c2)c(=O)c2c(C)c(C)sc21 (configuration not stated) | 0.9 | 6 | 2 | 100
SMILES | AID504770 | MbtI inh | Mtb MenB inh | Polio RdRp inh
Oc1c(C(c2ccc(F)cc2)N2CCCC2)ccc2cccnc12 (configuration not stated) | 0.2 | / | / | /
O=C1NC(=S)C(=C2CCCC2)S1 | 0.55 | 77* | -27 | 89
c1csc(CN=C2SCCN2C2CCCCC2)c1 | -0.25 | 11 | 10 | 98
O=C(Nc1nccs1)c1cccc(Cl)c1 | -0.8 | 6 | -6 | 103
CC1=C(c2ccc(C(C)C)cc2)S(=O)(=O)N=C1N1CCC(C(=O)NCc2ccccc2)CC1 | / | / | / | 34*
Cc1ccc(S(=O)(=O)N2CCCCC2C(=O)NC(C)c2ccc3c(c2)OCCO3)cc1 (configuration not stated) | -2.1* | -13 | -28 | 101
C=CCN(CC=C)Cn1c(=S)oc2ccc(S(=O)(=O)Nc3ccc(OC)cc3)cc21 | 0.05 | 85* | -23 | 93
COC(=O)C(C(=O)OC)C(Nc1ccccc1)c1ccccc1 (configuration not stated) | -0.1 | / | 3 | 25*
CCC(=O)N1CC(C)C(=O)N(C(=O)CC)c2ccccc21 (configuration not stated) | -0.2 | / | / | /
Nn1c(=S)[nH]nc(Cc2ccco2)c1=O | -0.95 | / | -44 | 73*
COc1ccc(S(=O)(=O)C(F)(F)F)cc1NC(C)=O | 1.1 | 4 | / | 103
COc1ccc(-c2noc(-c3ccc(NC4CCCC4)c([N+](=O)[O-])c3)n2)cc1OC | / | / | / | 79*
OC1CCN(Cc2c[nH]c3ccccc23)CC1 | -1.1 | -23 | -3 | 98
CCN(CC)Cc1cc(C(C)C)c(O)c(C(C)C)c1 | 0.05 | / | / | /
Cc1ccn(C(=O)c2ccc(Br)cc2)n1 | -0.3 | -4 | -13 | 98
COc1cccc(OC(=O)CSc2nnc(-c3ccc4c(c3)OCO4)o2)c1 | / | / | / | 87*
O=c1oc2c3c(ccc2c2ccccc12)OCN(Cc1ccc(Cl)cc1)C3 | / | / | / | 88*
Cc1cc(C)c(C(=O)O)c(Cl)n1 | 1.6 | 0 | -26 | 80*
CCOC(=O)C1=C(C)NC(=S)NC1c1ccc(-c2ccccc2Cl)o1 (configuration not stated) | 0.2 | 34 | 60* | 102
CC(C)=NNC(=O)Cc1c[nH]c2cccc(OCC(O)CNC(C)(C)C)c12 (configuration not stated) | -0.45 | 0 | -20 | 102
